# Reference: the supplement of paper PMC10849652
# Of roughly 7,900 targets only a part is listed; those with a hit were picked by preference. About 0.6% of all pairs of compound and target were hits. Unmarked numbers belong to inactive results.
# Key:
# Test in all cases: log2 fold change, soluble protein after heating vs DMSO (PISA); higher = thermal stabilisation; K562 cells, 10 uM, 30 min; active = over 0.2 and 3.5 SD of the protein, either way, in both replicates (recomputed)
# [1] = compound: CC1=C(C=C(C=C1)NC(=O)C2=CC(=CC=C2)C(C)(C)C#N)NC3=CC4=C(C=C3)N=CN(C4=O)C
# Method in brief: (§1)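 Soluble protein was defined as the supernatant after 21,000xg for 90 min. It came from K562 cells at 2×10^6 cells/mL given 10 μM compound for 30 min, heated in aliquots for 3 min across 48°C-58°C, pooled, and extracted in PBS with 0.5% NP-40 at 4°C, and was quantified by TMTpro 16plex LC-MS/MS with equalised channel sums. Thermal stability against control samples, from duplicates, is reported as log2 fold change.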
# [2] = compound: CC1=C(C=C(C=C1)NC(=O)C2=CC(=CC=C2)N(C)C)NC(=O)C3=CC=C(C=C3)O
# Method in brief: as §1
# [3] = compound: CC1=CC=C(C=C1)SC2=C3C=C(SC3=CN=C2)C(=O)N
# Method in brief: as §1
# [4] = compound: CC1=NC(=CC=C1)C2=C(N=C(N2)C(C)(C)C)C3=CC4=NC=CN=C4C=C3
# Method in brief: as §1
# [5] = compound: CCCCN(Cc1ccc(C(=O)NO)cc1)C(=O)Nc1ccccc1 [Nexturastat A]
# Method in brief: as §1
# [6] = compound: CCCS(=O)(=O)Nc1ccc(F)c(C(=O)c2c[nH]c3ncc(-c4ccc(Cl)cc4)cc23)c1F [vemurafenib]
# Method in brief: as §1
# [7] = compound: CCCS(=O)(=O)Nc1ccc(F)c(C(=O)c2c[nH]c3ncc(Cl)cc23)c1F
# Method in brief: as §1
# [8] = compound: CCCc1cc(C)[nH]c(=O)c1CNC(=O)c1cc(-c2ccnc(N3CCN(C)CC3)c2)cc2c1cnn2C(C)C
# Method in brief: as §1
# [9] = compound: CCN(CC)Cc1ccc2cc(COC(=O)Nc3ccc(C(=O)NO)cc3)ccc2c1 [givinostat]
# Method in brief: as §1
# [10] = compound: CCN(CCCOc1ccc2c(Nc3cc(CC(=O)Nc4cccc(F)c4)[nH]n3)ncnc2c1)CCOP(=O)(O)O [barasertib]
# Method in brief: as §1
# [11] = compound: CC[C@@H]1C(=O)N(C)c2cnc(Nc3ccc(C(=O)NC4CCN(C)CC4)cc3OC)nc2N1C1CCCC1
# Method in brief: as §1
# [12] = compound: CC[C@@H]1C(=O)N(C)c2cnc(Nc3ccc(C(=O)N[C@H]4CC[C@H](N5CCN(CC6CC6)CC5)CC4)cc3OC)nc2N1C(C)C [volasertib]
# Method in brief: as §1
# [13] = compound: CC[C@H](C)N1C=C(C2=C(C=C(C=C21)C3=CN=C(C=C3)N4CCNCC4)C(=O)NCC5=C(C=C(NC5=O)C)C)C
# Method in brief: as §1
# [14] = compound: CC[C@H](C)[C@@H](C(=O)N[C@@H]([C@@H](C)O)C(=O)N[C@@H](CC(C)C)C(=O)[C@]1(CO1)C)NC(=O)[C@H]([C@@H](C)CC)N(C)C(=O)C [epoxomicin]
# Method in brief: as §1
# [15] = compound: CCn1c(C(=O)N(C2CC2)C2CC2)cc2c3c(ncn3C)c(Nc3cc(C)n(C)n3)nc21
# Method in brief: as §1
# [16] = compound: CCn1cc(-c2ccnc3[nH]c(-c4cccc(CN(C)C)c4)cc23)c(-c2ccc(NC(=O)N(C)C)cc2)n1
# Method in brief: as §1
# [17] = compound: CN(C)CC(=O)Nc1ccc2[nH]c(=O)c3ccccc3c2c1
# Method in brief: as §1
# [18] = compound: CN(CCOC1=CC=C(C=C1)C[C@H]2C(=O)NC(=O)S2)C3=CC=CC=N3 (racemic) [rosiglitazone]
# Method in brief: as §1
# [19] = compound: CN1C2=C(C3=C1C(=O)N(N=C3)CC4=CC(=CC=C4)N)SC(=C2)S(=O)C
# Method in brief: as §1
# [20] = compound: CN1CCC(CNc2ccc3ncc(-c4cccc(OC(F)(F)F)c4)n3n2)CC1
# Method in brief: as §1
# UniProt P11498, sequence (P11498 whole entry, looked up): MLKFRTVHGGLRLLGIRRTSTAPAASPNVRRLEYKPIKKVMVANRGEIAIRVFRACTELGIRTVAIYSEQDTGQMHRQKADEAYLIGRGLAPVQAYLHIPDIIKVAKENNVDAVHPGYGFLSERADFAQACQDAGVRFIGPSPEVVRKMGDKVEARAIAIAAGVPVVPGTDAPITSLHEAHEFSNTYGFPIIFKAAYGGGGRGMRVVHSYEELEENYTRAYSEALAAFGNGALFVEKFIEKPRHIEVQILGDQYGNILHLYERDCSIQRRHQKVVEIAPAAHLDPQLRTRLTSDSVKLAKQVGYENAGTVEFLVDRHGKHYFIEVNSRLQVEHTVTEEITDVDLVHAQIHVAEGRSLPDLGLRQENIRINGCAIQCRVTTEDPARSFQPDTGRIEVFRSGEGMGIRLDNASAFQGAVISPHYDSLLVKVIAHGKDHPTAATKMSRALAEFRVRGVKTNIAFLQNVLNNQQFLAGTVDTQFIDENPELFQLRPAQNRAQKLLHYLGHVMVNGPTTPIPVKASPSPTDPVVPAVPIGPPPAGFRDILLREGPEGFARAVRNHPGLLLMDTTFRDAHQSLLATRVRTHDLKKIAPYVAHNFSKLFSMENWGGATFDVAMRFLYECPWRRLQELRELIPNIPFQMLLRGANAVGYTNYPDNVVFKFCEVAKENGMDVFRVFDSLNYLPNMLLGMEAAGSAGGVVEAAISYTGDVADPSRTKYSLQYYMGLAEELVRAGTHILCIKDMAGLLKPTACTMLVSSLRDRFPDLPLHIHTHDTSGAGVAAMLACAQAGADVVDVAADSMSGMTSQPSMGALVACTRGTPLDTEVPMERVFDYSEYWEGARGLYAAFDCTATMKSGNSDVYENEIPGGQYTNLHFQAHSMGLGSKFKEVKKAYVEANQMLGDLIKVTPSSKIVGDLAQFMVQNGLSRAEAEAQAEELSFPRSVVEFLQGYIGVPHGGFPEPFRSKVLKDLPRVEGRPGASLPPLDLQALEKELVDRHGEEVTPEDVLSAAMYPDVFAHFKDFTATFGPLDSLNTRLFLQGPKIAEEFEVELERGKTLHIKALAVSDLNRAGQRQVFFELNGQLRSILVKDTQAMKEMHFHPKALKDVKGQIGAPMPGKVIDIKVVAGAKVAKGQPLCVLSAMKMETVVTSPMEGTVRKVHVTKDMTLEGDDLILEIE
# UniProt O95997, sequence (O95997 whole entry, looked up): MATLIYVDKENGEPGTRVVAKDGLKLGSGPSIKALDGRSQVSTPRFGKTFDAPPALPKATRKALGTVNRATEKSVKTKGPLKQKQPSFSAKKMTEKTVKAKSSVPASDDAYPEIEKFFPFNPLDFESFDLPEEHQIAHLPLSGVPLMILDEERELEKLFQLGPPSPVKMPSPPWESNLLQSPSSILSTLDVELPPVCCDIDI
# UniProt Q08752, sequence (Q08752 whole entry, looked up): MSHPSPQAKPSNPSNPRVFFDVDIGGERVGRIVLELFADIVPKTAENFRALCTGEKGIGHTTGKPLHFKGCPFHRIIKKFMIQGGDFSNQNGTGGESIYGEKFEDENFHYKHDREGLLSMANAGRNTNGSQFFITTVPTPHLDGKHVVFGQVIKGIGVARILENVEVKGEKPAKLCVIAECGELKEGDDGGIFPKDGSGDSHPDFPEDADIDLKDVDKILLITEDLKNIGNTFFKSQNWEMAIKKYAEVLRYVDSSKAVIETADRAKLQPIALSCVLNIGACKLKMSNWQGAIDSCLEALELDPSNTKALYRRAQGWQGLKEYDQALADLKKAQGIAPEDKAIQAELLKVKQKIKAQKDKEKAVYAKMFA
# UniProt O14974, sequence (O14974 whole entry, looked up): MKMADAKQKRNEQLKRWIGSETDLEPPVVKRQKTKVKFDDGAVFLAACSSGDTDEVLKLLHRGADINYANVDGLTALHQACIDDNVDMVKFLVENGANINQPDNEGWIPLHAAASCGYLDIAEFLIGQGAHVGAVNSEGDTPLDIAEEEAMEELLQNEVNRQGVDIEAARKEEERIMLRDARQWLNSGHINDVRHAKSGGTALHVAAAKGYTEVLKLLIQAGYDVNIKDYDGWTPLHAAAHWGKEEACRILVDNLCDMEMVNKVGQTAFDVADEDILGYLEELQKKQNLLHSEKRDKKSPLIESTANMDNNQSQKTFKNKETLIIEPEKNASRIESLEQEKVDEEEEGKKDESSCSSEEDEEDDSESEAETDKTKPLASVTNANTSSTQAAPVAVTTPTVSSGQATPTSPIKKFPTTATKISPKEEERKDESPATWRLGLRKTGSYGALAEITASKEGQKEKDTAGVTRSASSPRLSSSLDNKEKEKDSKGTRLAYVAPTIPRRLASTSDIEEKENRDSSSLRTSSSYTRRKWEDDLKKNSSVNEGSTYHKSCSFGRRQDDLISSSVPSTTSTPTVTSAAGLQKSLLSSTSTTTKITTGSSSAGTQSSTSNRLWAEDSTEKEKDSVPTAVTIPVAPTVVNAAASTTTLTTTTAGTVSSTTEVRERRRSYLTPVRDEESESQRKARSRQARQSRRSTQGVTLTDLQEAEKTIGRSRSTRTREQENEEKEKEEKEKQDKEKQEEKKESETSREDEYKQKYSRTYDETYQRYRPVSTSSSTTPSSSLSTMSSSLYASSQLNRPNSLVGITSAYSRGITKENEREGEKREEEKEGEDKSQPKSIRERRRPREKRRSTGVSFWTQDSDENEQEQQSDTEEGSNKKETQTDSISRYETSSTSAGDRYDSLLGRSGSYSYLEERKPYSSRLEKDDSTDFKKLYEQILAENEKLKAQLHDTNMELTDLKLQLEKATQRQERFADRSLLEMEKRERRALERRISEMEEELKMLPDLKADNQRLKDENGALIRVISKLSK
# UniProt P35998, sequence (P35998 whole entry, looked up): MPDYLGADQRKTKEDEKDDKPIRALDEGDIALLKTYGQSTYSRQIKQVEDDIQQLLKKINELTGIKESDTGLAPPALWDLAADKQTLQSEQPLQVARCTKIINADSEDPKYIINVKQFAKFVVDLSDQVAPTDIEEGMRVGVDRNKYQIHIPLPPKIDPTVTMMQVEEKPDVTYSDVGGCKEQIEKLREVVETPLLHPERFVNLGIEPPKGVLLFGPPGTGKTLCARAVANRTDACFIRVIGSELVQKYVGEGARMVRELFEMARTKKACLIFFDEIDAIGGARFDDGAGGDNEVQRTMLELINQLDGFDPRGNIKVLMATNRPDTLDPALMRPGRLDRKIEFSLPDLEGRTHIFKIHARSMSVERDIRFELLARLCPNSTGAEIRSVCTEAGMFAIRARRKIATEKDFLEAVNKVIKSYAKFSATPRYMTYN
# UniProt Q14671, sequence (Q14671 whole entry, looked up): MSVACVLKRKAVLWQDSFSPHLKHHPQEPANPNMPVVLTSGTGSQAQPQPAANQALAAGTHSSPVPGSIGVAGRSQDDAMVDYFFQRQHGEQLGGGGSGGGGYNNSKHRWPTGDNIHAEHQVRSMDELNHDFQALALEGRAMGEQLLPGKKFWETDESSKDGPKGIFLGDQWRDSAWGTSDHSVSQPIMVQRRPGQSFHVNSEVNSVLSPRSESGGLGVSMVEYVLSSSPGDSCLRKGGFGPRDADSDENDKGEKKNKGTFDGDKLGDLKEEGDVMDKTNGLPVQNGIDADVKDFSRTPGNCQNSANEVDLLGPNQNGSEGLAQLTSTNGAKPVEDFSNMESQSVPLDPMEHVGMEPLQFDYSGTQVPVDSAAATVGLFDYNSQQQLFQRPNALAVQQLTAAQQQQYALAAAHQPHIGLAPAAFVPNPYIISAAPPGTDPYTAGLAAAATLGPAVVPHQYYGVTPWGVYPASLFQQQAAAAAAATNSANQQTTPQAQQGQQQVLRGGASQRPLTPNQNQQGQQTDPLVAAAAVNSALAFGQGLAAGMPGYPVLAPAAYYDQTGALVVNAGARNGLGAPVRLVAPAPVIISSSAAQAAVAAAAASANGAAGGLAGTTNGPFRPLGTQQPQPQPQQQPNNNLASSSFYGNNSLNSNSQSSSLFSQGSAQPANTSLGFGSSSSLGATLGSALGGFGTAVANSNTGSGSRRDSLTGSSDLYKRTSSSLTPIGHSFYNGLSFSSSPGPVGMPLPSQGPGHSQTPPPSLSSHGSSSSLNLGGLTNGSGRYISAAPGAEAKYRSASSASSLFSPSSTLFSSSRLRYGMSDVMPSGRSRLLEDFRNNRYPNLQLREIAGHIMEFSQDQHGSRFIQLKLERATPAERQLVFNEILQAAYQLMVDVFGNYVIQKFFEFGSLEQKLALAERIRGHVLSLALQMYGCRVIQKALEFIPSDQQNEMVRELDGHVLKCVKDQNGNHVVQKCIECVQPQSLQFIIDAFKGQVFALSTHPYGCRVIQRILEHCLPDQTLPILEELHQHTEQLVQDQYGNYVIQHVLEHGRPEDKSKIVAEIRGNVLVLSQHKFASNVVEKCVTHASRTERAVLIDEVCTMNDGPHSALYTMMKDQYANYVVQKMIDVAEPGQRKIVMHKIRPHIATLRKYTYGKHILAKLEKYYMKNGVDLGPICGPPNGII
# UniProt Q7Z7A4, sequence (Q7Z7A4 whole entry, looked up): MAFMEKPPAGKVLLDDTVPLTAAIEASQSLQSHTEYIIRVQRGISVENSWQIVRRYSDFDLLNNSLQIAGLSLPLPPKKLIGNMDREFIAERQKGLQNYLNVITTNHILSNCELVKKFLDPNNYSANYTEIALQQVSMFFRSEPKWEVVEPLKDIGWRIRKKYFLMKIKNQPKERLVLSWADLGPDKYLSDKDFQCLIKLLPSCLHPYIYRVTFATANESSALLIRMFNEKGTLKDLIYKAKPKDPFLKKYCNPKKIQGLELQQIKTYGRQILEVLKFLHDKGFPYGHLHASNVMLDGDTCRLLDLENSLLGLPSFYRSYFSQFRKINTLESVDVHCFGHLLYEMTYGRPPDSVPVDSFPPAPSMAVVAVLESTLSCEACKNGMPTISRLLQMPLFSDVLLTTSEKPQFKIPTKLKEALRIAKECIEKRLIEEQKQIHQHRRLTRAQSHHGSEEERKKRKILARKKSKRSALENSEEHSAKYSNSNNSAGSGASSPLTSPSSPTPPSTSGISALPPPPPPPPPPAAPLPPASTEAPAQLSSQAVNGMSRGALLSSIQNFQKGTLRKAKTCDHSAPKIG
Target,log2 fold change [1],log2 fold change [2],log2 fold change [3],log2 fold change [4],log2 fold change [5],log2 fold change [6],log2 fold change [7],log2 fold change [8],log2 fold change [9],log2 fold change [10],log2 fold change [11],log2 fold change [12],log2 fold change [13],log2 fold change [14],log2 fold change [15],log2 fold change [16],log2 fold change [17],log2 fold change [18],log2 fold change [19],log2 fold change [20]
PPP6R1 (UniProt Q9UPN7),0.014,0.023,0.022,0.036,-0.1,0.08,0.018,-0.001,-0.018,-0.025,-0.098,-0.297 (active),0,-0.033,0.029,0.026,0.053,0.026,-0.007,-0.048
PCYT1B (UniProt Q9Y5K3),0.007,0.022,0.011,0.034,-0.06,0.022,0.049,-0.031,0.038,0.048,-0.105,-0.315 (active),0.08,0.001,-0.033,0,0.012,0.041,-0.007,0.035
PPID (UniProt Q08752),0.011,-0.047,0.091,0.005,0.008,0.097,0.105,0.104,0.122,0.057,-0.076,-0.366 (active),0.132,0.026,-0.046,-0.058,0.087,0.062,-0.015,-0.173
POLR2M (UniProt P0CAP2),0.007,-0.014,0.027,0,-0.019,0.021,-0.062,0,-0.031,-0.009,0.084,0.026,0.013,-0.018,-0.022,0.034,0.004,0.045,-0.028,0.037
PC (UniProt P11498),0.07,-0.103,0.038,0.012,-0.07,0,0.032,0.039,0.022,0.009,-0.041,-0.069,0.067,0.041,-0.082,-0.217,0.027,0.084,-0.128,0.03
PXK (UniProt Q7Z7A4),0.017,-0.059,-0.041,0.011,-0.018,0.017,0.071,-0.046,0.022,0.002,-0.136,-0.077,0.04,0.029,0.004,-0.012,0.027,0.046,-0.028,-0.208
PCK2 (UniProt Q16822),-0.002,-0.064,-0.008,0.045,-0.065,-0.006,0.002,0.014,-0.13,0.011,0.012,-0.076,0.033,0.059,0.016,-0.07,0,0.011,-0.094,0.027
RAB11FIP1 (UniProt Q6WKZ4),-0.009,0.001,0.015,-0.018,0.034,0.006,0.063,0.009,0.015,0.014,-0.07,-0.105,0.023,0.122,0.015,-0.063,0.021,0.018,-0.017,-0.373 (active)
PUM1 isoform 3 (UniProt Q14671),-0.011,0.01,0.011,0.042,0.06,0.02,0.05,0.002,-0.03,0.011,-0.075,-0.302 (active),0.036,0.023,-0.007,-0.018,0.015,0.033,0.044,-0.123
PPP1R12A (UniProt O14974),-0.012,-0.036,0.046,0.045,0.001,0.015,0.073,-0.032,0.048,0.066,-0.136,-0.468 (active),0.066,0.067,-0.028,-0.229,0,0.059,-0.016,-0.536 (active)
PMPCA (UniProt Q10713),0.046,-0.049,0.014,0.006,-0.102,0.025,0.037,-0.006,-0.019,-0.027,0.018,0.158,0.021,0.029,0.016,-0.095,0.013,0.024,-0.124,0.138
PRKAB2 (UniProt O43741),0.122,-0.015,0.106,0.118,-0.079,0.074,0.177,-0.18,0.027,0.067,0.085,-0.185,0.022,0.205,0.013,-0.089,0.067,0.044,0.043,-0.247
PTTG1 (UniProt O95997),0.007,-0.353,0.02,-0.077,0.098,-0.081,-0.045,-0.021,0.068,0.023,0.105,0.124,0.008,0.293 (active),0.008,0.057,-0.02,0.008,0.008,-0.092
PDS5B (UniProt Q9NTI5),-0.088,0.086,0.176,0.109,-0.011,-0.032,0.32,-0.058,0.135,0.047,-0.004,0.024,0.12,0.105,-0.113,0.103,0.079,0.035,0.131,-0.41
PSMC2 (UniProt P35998),0.011,0.02,-0.012,-0.069,0.011,-0.014,-0.041,0.036,-0.032,-0.053,0.042,0.169,-0.019,-0.324 (active),0.012,0.024,-0.018,-0.044,0.023,0.039
POGZ (UniProt Q7Z3K3),0.037,-0.025,0.028,0.008,-0.127,0.122,-0.024,,-0.142,,-0.077,-0.293,,0.08,-0.088,-0.192,0.07,,0.006,0.063
